In the supplement of paper PMC7380943:

Experiments:
[1] = tested on: CLZ3 (HCA2 human fibroblast dual HR-NHEJ reporter); assay: NHEJ repair efficiency (GFP+ cells) relative to control (log10 fold); higher = more non-homologous end joining; conditions: 5 µM; doxycycline 0.5 ug/mL
[2] = tested on: CLZ3 (HCA2 human fibroblast dual HR-NHEJ reporter); assay: HR repair efficiency (tdTomato+ cells) relative to control (log10 fold); higher = more homologous recombination; conditions: 5 µM; doxycycline 0.5 ug/mL
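Wherever HR repair efficiency (tdTomato+ cells) relative to control is given: compound given one day before doxycycline, which switches on I-SceI endonuclease expression to create double-strand breaks within the integrated reporter.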
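Wherever NHEJ repair efficiency (GFP+ cells) relative to control is given: compound given one day ahead of doxycycline, which switches on I-SceI endonuclease to cut the chromosomally integrated reporter and create DSBs.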

Compound	NHEJ repair efficiency (log10) [1]	HR repair efficiency (log10) [2]
CN1Cc2c(ccc3c2OCO3)[C@@]2(C)[C@@H](O)Cc3cc4c(cc3[C@@H]12)OCO4 [Corynoline]	-0.128	-0.201
Cc1cc(O)c2c(c1)C(=O)c1cccc(O)c1C2=O [Chrysophanol]	0.0473	0.134
O=C(O)c1ccccc1O [Salicylic acid]	0.019	0.0351
O=C(O)[C@H]1O[C@@H](Oc2cc3oc(-c4ccc(O)cc4)cc(=O)c3c(O)c2O)[C@H](O)[C@@H](O)[C@@H]1O [Scutellarin]	-0.122	0.0441
C/C=C(/C)C(=O)O[C@H]1c2cc(OC)c(OC)c(OC)c2-c2c(cc3c(c2OC)OCO3)C[C@H](C)[C@]1(C)O [Wuweizi Ester B]	-0.108	0.0267
C[C@H](CCC(=O)O)[C@H]1CC[C@H]2[C@@H]3CC[C@@H]4C[C@H](O)CC[C@]4(C)[C@H]3C[C@H](O)[C@]12C [Deoxycholic acid]	-0.0363	0.0026
C[C@@H]1CC[C@@]2(OC1)O[C@H]1C[C@H]3[C@@H]4CC[C@H]5C[C@@H](O)CC[C@]5(C)[C@H]4CC[C@]3(C)[C@H]1[C@@H]2C [Tigogenin]	0.0196	0.0468
O=C1C=C2C=C[C@@H](O)[C@H](O)[C@H]2O1 [Griffonilide]	0.0786	0.00766
C[C@@]1(CO)C[C@@H](O)C[C@@]2(C)[C@@H]3CC[C@](C)([C@@H](O)CO)C=C3CC[C@H]12 [Kirenol]	-0.121	0.0441
C[C@H]1[C@H](C)CC[C@]2(C(=O)O[C@@H]3O[C@H](CO[C@@H]4O[C@H](CO)[C@@H](O[C@@H]5O[C@H](C)[C@H](O)[C@@H](O)[C@H]5O)[C@H](O)[C@H]4O)[C@@H](O)[C@H](O)[C@H]3O)CC[C@]3(C)C(=CC[C@@H]4[C@@]5(C)C[C@@H](O)[C@H](O)[C@@](C)(CO)[C@@H]5CC[C@]43C)[C@H]12 [Asiaticoside]	-0.0035	-0.0111
Cn1c(=O)c2nc[nH]c2n(C)c1=O [Theophylline]	0.0481	0.0978
CCOC(=O)c1cc(O)c(O)c(O)c1 [Gallic Acid Ethyl Ester]	0.018	0.00694
C[C@@H]1O[C@@H](O[C@H]2[C@H](OC(=O)[C@]34CCC(C)(C)C[C@H]3C3=CC[C@@H]5[C@@]6(C)C[C@H](O)[C@H](O[C@@H]7O[C@H](CO)[C@@H](O)[C@H](O)[C@H]7O)C(CO)(CO)[C@@H]6CC[C@@]5(C)[C@]3(C)C[C@H]4O)OC[C@H](O)[C@@H]2O)[C@H](O)[C@H](O)[C@H]1O[C@@H]1OC[C@@H](O)[C@H](O[C@@H]2OC[C@](O)(CO)[C@H]2O)[C@H]1O [Platycodin D]	-0.142	-0.287
COc1cc2c(c(OC)c1OC)-c1c(cc(OC)c(OC)c1OC)C[C@H](C)[C@H](C)C2 [Schisandrin A]	-0.121	-0.0756
OC[C@H]1O[C@@H](O[C@@H]2OC=C[C@H]3[C@H](O)[C@@H]4O[C@]4(CO)[C@@H]23)[C@H](O)[C@@H](O)[C@@H]1O [Catalpol]	0.0212	0.00259
CC(C)C(C)C(O)C(O)C(C)C1CCC2C3COC(=O)C4CC(O)C(O)CC4(C)C3CCC12C (stereo not drawn) [Brassinolide]	-0.122	-0.073
O=C(O)c1ccc(O)c(O)c1 [3,4-Dihydroxybenzoic acid]	0.00743	-0.033
COC(=O)[C@H](c1ccccc1Cl)N1CCc2sccc2C1 [Clopidogrel bisulfate]	0.138	0.138
COc1cc(/C=C/C(=O)O)ccc1O [Sodium Ferulate]	-0.0171	0.0132
CC(C)=CCC[C@](C)(O[C@@H]1O[C@H](CO)[C@@H](O)[C@H](O)[C@H]1O)[C@H]1CC[C@]2(C)[C@@H]1[C@H](O)C[C@@H]1[C@@]3(C)CC[C@H](O)C(C)(C)[C@@H]3[C@@H](O[C@@H]3O[C@H](CO)[C@@H](O)[C@H](O)[C@H]3O[C@@H]3OC[C@@H](O)[C@H](O)[C@H]3O)C[C@]12C [Notoginsenoside R1]	-0.0455	0.0156
O=c1c(-c2ccc(O)c(O)c2)coc2c([C@@H]3O[C@H](CO)[C@@H](O)[C@H](O)[C@H]3O)c(O)ccc12 [3-Hydroxy Puerarin]	-0.187	-0.112
COc1cc(OC)c(CCC(=O)c2ccc(O)cc2)c(OC)c1	-0.0337	0.0988
O=C(O)c1ccccc1 [Benzoic Acid]	-0.0219	0.137
COc1ccc([C@H]2OC[C@H]3[C@@H]2CO[C@H]3c2ccc(O[C@@H]3O[C@H](CO)[C@@H](O)[C@H](O)[C@H]3O)c(OC)c2)cc1OC [Phillyrin]	-0.0633	-0.0538
O=C(/C=C/c1ccc(O[C@@H]2O[C@H](CO)[C@@H](O)[C@H](O)[C@H]2O)cc1)c1ccc(O)cc1O [Isoliquiritoside]	-0.17	-0.232

Compound	NHEJ repair efficiency (log10) [1]	HR repair efficiency (log10) [2]
C[C@@H]1CC[C@]2(C(=O)O)CC[C@]3(C)C(=CC[C@@H]4[C@@]5(C)CC[C@H](O)[C@@](C)(CO)[C@@H]5CC[C@]43C)[C@@H]2[C@]1(C)O [Rotundic Acid]	-0.0308	0.0236
CC(C)=CCC/C(C)=C/C=C/C(C)=C/C=C/C(C)=C/C=C/C=C(C)/C=C/C=C(C)/C=C/C=C(\C)CCC=C(C)C [Lycopene]	-0.109	0.0372
O=C(O)Cc1c(C=CC(=O)OC(Cc2ccc(O)c(O)c2)C(=O)O)ccc(O)c1O (stereo not drawn) [Salvianolic Acid D]	-0.0658	0.105
C[C@@H]1CC[C@@]2(OC1)O[C@H]1C[C@H]3[C@@H]4CC=C5C[C@@H](O[C@@H]6O[C@H](CO)[C@@H](O)[C@H](O[C@@H]7O[C@H](CO)[C@@H](O)[C@H](O)[C@H]7O)[C@H]6O[C@@H]6O[C@@H](C)[C@H](O)[C@@H](O)[C@H]6O)CC[C@]5(C)[C@H]4CC[C@]3(C)[C@H]1[C@@H]2C [Gracillin]	-0.154	-0.0532
COc1c2occc2cc2ccc(=O)oc12 [Xanthotoxin]	-0.261	-0.0664
CC(C)=CCC[C@](C)(O[C@@H]1O[C@H](CO)[C@@H](O)[C@H](O)[C@H]1O)[C@H]1CC[C@]2(C)[C@@H]1[C@H](O)C[C@@H]1[C@@]3(C)CC[C@H](O[C@@H]4O[C@H](CO)[C@@H](O)[C@H](O)[C@H]4O[C@@H]4O[C@H](CO)[C@@H](O)[C@H](O)[C@H]4O)C(C)(C)[C@@H]3CC[C@]12C [Ginsenoside Rd]	0.0871	0.0615
C/C=C(/C)C(=O)OC(C)(C)[C@@H]1Cc2c(ccc3ccc(=O)oc23)O1 [Columbianadin]	-0.0553	-0.0376
C[C@H]1[C@H](OC(=O)CCC(=O)O)O[C@@H]2O[C@@]3(C)CC[C@H]4[C@H](C)CC[C@@H]1[C@@]24OO3 [Artesunate]	-0.0268	-0.241
O=C(O)[C@H]1O[C@@H](Oc2cc3oc(-c4ccccc4)cc(=O)c3c(O)c2O)[C@H](O)[C@@H](O)[C@@H]1O [Baicalin]	-0.073	0.053
O=C1c2c(O)cccc2C([C@@H]2O[C@H](CO)[C@@H](O)[C@H](O)[C@H]2O)c2cc(CO)cc(O)c21 (stereo partly drawn) [Barbaloin]	0.0217	0.119
CC1=C[C@]2(O)O[C@@]3(CC2=C(C)C)[C@@H](C)CC[C@@H]13 [Curcumenol]	0.129	0.132
CC(C)=CCC12Oc3cc(O)ccc3C1(O)Oc1cc(O)c([C@H]3C=C(C)C[C@@H](c4ccc(O)cc4O)[C@@H]3C(=O)c3ccc(O)cc3O)c(O)c1C2=O (stereo partly drawn) [Sanggenon D]	-0.0219	-0.176
OC[C@@H]1O[C@@H](OC[C@H]2O[C@@H](OC/C=C/c3ccccc3)[C@H](O)[C@@H](O)[C@@H]2O)[C@H](O)[C@H]1O [Rosarin]	0.0801	0.118
O=C1c2cccc(O)c2C(=O)c2c(O)cccc21 [1,8-Dihydroxyanthraquinone]	-0.286	-0.106
O=C(/C=C/c1ccc(O)c(O)c1)O[C@@H]1C[C@@](OC(=O)/C=C/c2ccc(O)c(O)c2)(C(=O)O)C[C@@H](O)[C@@H]1O [Cynarin (1,5-Di-O-caffeoylquinic acid)]	0.0398	0.0943
O=C1OC2(c3ccccc3Oc3ccccc32)c2ccccc21 [Fluoran]	0.0054	0.0374
COC(=O)c1ccc(O)cc1 [Methylparaben]	0.0529	0.0479
NCCCC(=O)O [g-Aminobutyric acid]	0.0698	0.0647
CC(=O)O[C@@H]1CC[C@@]2(C)[C@@H](CC[C@]3(C)[C@@H]2C(=O)C=C2[C@@H]4[C@@H](C)[C@H](C)CC[C@]4(C)CC[C@]23C)[C@@]1(C)C(=O)O [3-Acetyl-11-Keto-Beta-Boswellic Acid]	-0.179	-0.0515
COC(=O)C1=CO[C@@H](O[C@@H]2O[C@H](CO)[C@@H](O)[C@H](O)[C@H]2O)[C@H]2[C@@H]1[C@H](O)C[C@]2(C)O [Shanzhiside methylester]	0.193	0.314
O=c1cc(-c2ccc(O[C@@H]3O[C@H](CO)[C@@H](O)[C@H](O)[C@H]3O)cc2)oc2cc(O)c([C@@H]3O[C@H](CO)[C@@H](O)[C@H](O)[C@H]3O[C@@H]3OC[C@H](O)[C@H](O)[C@H]3O)c(O)c12 [Vaccarin]	-0.0315	-0.086
C[C@@]12C[C@@]3(O)O[C@@H](O1)[C@]1(COC(=O)c4ccccc4)[C@@H]3C[C@]12O[C@@H]1O[C@H](COC(=O)c2ccccc2)[C@@H](O)[C@H](O)[C@H]1O [Benzoylpaeoniflorin]	-0.0544	-0.0282
COc1ccc(-c2coc3cc(O)cc(O)c3c2=O)cc1 [Biochanin A]	-0.0507	0.0228
COc1cc(C[C@H](C)[C@H](C)Cc2ccc3c(c2)OCO3)ccc1O [Anwuligan]	0.0149	0.0747
